From PubChem BioAssay
Shown are actives, neighbours in structure and some others; about 3.9% of the full set was active somewhere.
HT1080 IDH1KD tx: toxicity to HT-1080 IDH1 knockdown cells (counter line); Potency, µM (titrated, usually from 46.1 µM), inactives show at the top dose activity, negative = toxicity, most hits filed as cytotoxic; AID 686971; HT-1080 IDH1 knockdown viability, ATP luminescence, 48 h; actives 2% (n = 360,000);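 further: 0% = DMSO wells and -100% = cell-free medium wells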
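Knockdown cells (IDH1KD HT-1080) received compounds 2 h after plating at 750 cells/well and were kept 48 h at 37 °C in 5% FBS RPMI. A CellTiter-Glo luminescence read gave % activity for curve fitting.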
ATXN viability: viability counter-screen for ATXN expression inhibitors. S2 cells (HEK-293 line with an ATXN2-luciferase reporter) viability, CellTiter-Fluor protease fluorescence, 24 h. Potency, µM (titrated, usually from 56.7 µM), most hits filed as cytotoxic. actives 0.49% (n = 400,000). AID 651635; further: nearly all actives have a fitted effect of over 40% in size
HepG2 tox: kills HepG2 cells in TGF-b inhibitor counter-screen. HepG2 CAGA-GFP viability, ATP luminescence, 18 h. Potency, µM (top dose mostly 46.1 µM), without a hit: top-dose activity change, negative = cytotoxicity, hits mostly cytotoxic. actives 0.76% (n = 410,000)
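HepG2 CAGA-GFP cells (1000/well, DMEM with 1% FBS) received compound, then TGF-beta at 500 pg/mL final, and were incubated 18 hours at 37 degrees C. Viability was read by CellTiter-Glo luminescence. Media-only wells were set as complete cell-killing and DMSO as no toxicity.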
TGFb inhibitor: inhibitors of TGF-b signaling; AID 588855; HepG2 CAGA-GFP TGF-b/SMAD3 reporter, GFP fluorescence, 18 h; TGF-beta stimulated, 500 pg/mL final; actives 1.2% (n = 410,000); Potency, µM (titrated, usually from 46.1 µM), for the others: at the top dose activity, negative = inhibition, hits mostly inhibitors; further: on the % scale 0 is the no-effect control and ±100 the full control effect; nearly all actives have a fitted effect of over 65% in size
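HEPG2 CAGA-GFP cells (1000/well, DMEM with 1% FBS) were pre-incubated 2 h at 37 degrees C, given compound by pin tool, then stimulated with TGF-beta at 500 pg/mL final for 18 h before per-cell GFP fluorescence imaging.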
HT1080-NT tox: kills 2HG-producing HT-1080-NT fibrosarcoma cells; HT-1080-NT fibrosarcoma viability, CellTiter-Glo ATP luminescence, 48 h; Potency, µM (series often up to 46.1 µM), inactives show at the highest dose activity, negative = less viability, most hits filed as cytotoxic; actives 1.6% (n = 360,000); AID 686970;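 further: NT is the 2HG producing partner of a matched IDH1 knockdown line; 0% = DMSO-treated cells and -100% = media-only wells without cells; nearly all actives have a fitted effect of over 55% in size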
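Luminescent CellTiter-Glo readout after 48 hours of compound exposure at 37 degrees C defined viability of HT-1080-NT cells. Activity was normalized to DMSO wells and cell-free media wells; concentration-response curves were fitted and assigned curve classes.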
ATXN2 expr inh: reduces ATXN2 reporter expression in HEK-293 cells. actives 0.72% (n = 360,000). AID 1745845. Potency, µM (series often up to 57 µM), for inactives: at the highest dose activity change, negative = inhibition, actives largely listed as inhibitors. HEK-293 ATXN2-luciferase reporter, luminescence, 24 h; further: on the % scale 0 is the no-effect control and ±100 the full control effect; nearly all actives have a fitted effect of over 55% in size
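qHTS (up to 57 uM final) was run with 24 h compound exposure of reporter cells at 37 °C. Each well was multiplexed: SteadyGlo luminescence measured ATXN2-luciferase expression after a fluorogenic Gly-Phe-AFC viability readout (25 uM final).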
Numbers without * were called inactive; i = inactive; ? = inconclusive; · = no result given. The call rests on the fitted dose curve; in most records, active means well fitted curve in the direction sought with a large enough effect; inconclusive means small, poorly fitted or top-dose-only effect, or another doubt; inactive means no such curve, though single readings can be large; an effect the other way counts as inactive or inconclusive. Potency means the concentration at half of the fitted maximal effect.

SMILES	HT1080 IDH1KD tx	ATXN viability	HepG2 tox	TGFb inhibitor	HT1080-NT tox	ATXN2 expr inh
O=C(Nc1ccc2oc(=O)ccc2c1)c1ccc(-c2cccc([N+](=O)[O-])c2)o1	8.2µM*	·	22%	34%	10µM*	-38%
COc1cccc(-n2c(=O)c3sc4ccccc4c3n(CC(=O)Nc3cccc(Cl)c3)c2=O)c1	·	?	-5%	7.9µM*	·	3%
CCc1ccc(NC(=O)CN(c2ccc(Cl)cc2)S(=O)(=O)c2ccsc2C(=O)OC)cc1	·	i	-32%	7.1µM*	·	7%
O=C(CN1C(=O)c2ccccc2S1(=O)=O)c1ccc2c(c1)OCCO2	-3%	i	-7%	-15%	-4%	·
Cc1ccc(NC(=O)CN2C(=O)CSc3ccc(S(=O)(=O)N(C)C)cc32)c(C)c1	·	i	-30%	?	·	4%
Cc1ccc(S(=O)(=O)CC(CN2CCCCC2)N2CCCCC2)cc1 (stereo not given)	18µM*	i	-93%	16µM*	18µM*	?
Cc1cccc2sc(NNC(=O)c3ccc(S(=O)(=O)N4CC(C)CC(C)C4)cc3)nc12 (stereo not given)	16µM*	i	-62%	?	?	?
COc1cc(/C=C(\C#N)c2nc3ccccc3c(=O)[nH]2)cc(OC)c1OC	·	i	-4%	41%	·	-3%
CCN(CC)C(=O)[C@H]1C[C@H](CC(=O)NC/C=C(\C)CCC=C(C)C)C(=O)N2CCc3c([nH]c4ccc(Cl)cc34)[C@]12C	1%	i	-3%	?	8%	-3%
COc1ccccc1N1CCN(c2ccnc3cc(Cl)ccc23)CC1	7.3µM*	?	8%	-2%	3.7µM*	11µM*
Cc1ccc(S(=O)(=O)n2ccc3c(OCCOCCNCc4ccc(F)cc4)cccc32)cc1	21µM*	i	-116%	?	16µM*	-18%
COc1cc(OC)c2c(-c3cccc(-c4ccc(N(C)C)cc4)c3)cc(=O)oc2c1	1.3µM*	i	-7%	1.1µM*	?	1%
Nc1nc(-c2ccc3ccccc3c2)cs1	-25%	i	-38%	-5%	1%	94%
COc1cc(-c2nnc(NC(=O)CCS(=O)(=O)c3ccc(F)cc3)o2)cc(OC)c1OC	?	?	3%	?	-4%	86%
N#CC(C#N)=C1C(=O)N(CCN2CCOCC2)c2ccccc21	-11%	?	22µM*	?	2%	-15%
NC(=O)NC(=O)COC(=O)c1ccc(Cl)c(S(=O)(=O)N(Cc2ccccc2)c2ccc(Cl)cc2)c1	?	i	0%	14%	?	-5%
Cc1ccc(S(=O)(=O)N2CCCc3cc(NS(=O)(=O)c4ccccc4)ccc32)cc1	·	·	1%	16µM*	·	0%
COc1ccc(-c2csc3nc(C)nc(N4CCC(C)CC4)c23)cc1OC	?	i	-45%	-26%	18µM*	74%
CCCc1nc(NCc2ccncc2)c2nnn(Cc3ccccc3F)c2n1	18µM*	i	-25%	-26%	?	-11%
Cc1cccc(Nc2nc(N)c([N+](=O)[O-])c(N3CC(C)CC(C)C3)n2)c1 (stereo not given)	21µM*	?	11µM*	?	16µM*	-16%
COc1ccc2nc(C)cc(N/N=C/c3ccccc3)c2c1	0%	·	-100%	?	-3%	?
CCC(=O)O[C@@H]1CC(=O)O[C@H](C)C/C=C/C=C/[C@H](O)[C@H](C)C[C@H](CC=O)[C@H](O[C@@H]2O[C@H](C)[C@@H](O[C@H]3C[C@@](C)(O)[C@@H](OC(=O)CC)[C@H](C)O3)[C@H](N(C)C)[C@H]2O)[C@H]1OC	·	i	·	·	·	·
O=c1c(Br)ccc(Br)cc1Br	5.2µM*	7.5µM*	4µM*	1.6µM*	3.7µM*	6µM*
Cc1ccc(CNC(=O)c2cnc(N3CCCCC3)c3ccccc23)cc1	·	·	1%	11µM*	·	·
COc1ccc(-c2coc3c(C(=O)NCCN(C)C)cccc23)c(C)c1	16µM*	i	-31%	28%	26µM*	-13%
SMILES	HT1080 IDH1KD tx	ATXN viability	HepG2 tox	TGFb inhibitor	HT1080-NT tox	ATXN2 expr inh
COc1ccc(-c2nc3c(C(=O)NCCN(C)C)cccc3c3ccccc23)cc1	?	?	18µM*	0%	?	0%
O=S(=O)(c1ccccc1)c1nnn2c1nc(Nc1ccccc1)c1cc(Cl)ccc12	·	i	-13%	8%	·	-6%
CCn1c(=O)c(C(=O)NNC(=O)c2cccc(Cl)c2)c(O)c2ccccc21	?	i	-56%	?	13µM*	?
COc1cc(OC)nc(C(NC(=O)C2CCN(Cc3ccc(Oc4ccccc4)cc3)CC2)c2ccccc2C)n1 (stereo not given)	?	?	-27%	-28%	16µM*	0%
CCCOc1ccc(C(=O)Nc2cccc(-c3nc4ccccc4[nH]3)c2)cc1	·	?	-8%	?	·	?
Cc1ccc(C)c(N2CCN(C(=O)C3CCN(c4nc(-c5ccc(C(C)C)cc5)no4)CC3)CC2)c1	·	·	-25%	-32%	·	·
Cc1ccc(C)c(NC(=O)c2cc(-c3cc(C)ccc3O)n[nH]2)c1	?	i	-64%	?	33µM*	28%
